Test [1] in a line: antimalarial activity against Dd2 strain (AID 2302;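 active = growth inhibition above 50% at the single 2 µM test dose, taken to imply half-maximal potency below 2 µM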;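 also: 0% = DMSO untreated growth and 100% = chloroquine plus artemisinin killed control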). Particulars: P. falciparum Dd2 in RBCs, LDH growth readout, 72 h; at 2 µM; stronger effect = higher value.
A short description of test [2]: human hepatoma cell viability loss – ATP luminescence, cytotoxicity control for P. falciparum antimalarial project, primary screen (AID 2303;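 active = inhibition above 50%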;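 also: 0% = DMSO wells and 100% = digitonin-killed cells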). As to conditions: HepG2 viability, 24-48 h, at 10 µM, stronger effect = higher value.
In test [3] the target is L-lactate dehydrogenase (Plasmodium falciparum (isolate CDC / Honduras)) (UniProt Q27743). Description: PfLDH activity inhibition – cell lysate, 3D7 strain, counter-screen for P. falciparum growth inhibition project (AID 2304).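 Also: 0% = vehicle and 100% = reference inhibitor.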 Particulars: P. falciparum 3D7 crude extract, LDH APAD/NBT absorbance; at 2 µM; stronger effect = higher value.
L-lactate dehydrogenase (Plasmodium falciparum (isolate CDC / Honduras)), sequence (Q27743 whole entry, looked up): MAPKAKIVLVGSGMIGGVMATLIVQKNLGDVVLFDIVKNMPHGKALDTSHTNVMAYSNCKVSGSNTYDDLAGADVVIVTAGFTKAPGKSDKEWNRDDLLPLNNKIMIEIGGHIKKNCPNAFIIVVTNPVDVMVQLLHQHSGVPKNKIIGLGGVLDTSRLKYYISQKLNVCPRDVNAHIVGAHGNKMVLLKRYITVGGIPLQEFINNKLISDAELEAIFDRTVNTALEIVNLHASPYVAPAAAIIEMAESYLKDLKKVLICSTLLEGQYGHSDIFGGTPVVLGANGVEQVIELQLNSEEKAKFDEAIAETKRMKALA
Test [4] can be described thus: inhibition of 3D7 malaria parasite growth – strain 3D7 (AID 2306).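 Also: 0% = DMSO wells and 100% = chloroquine plus artemisinin control wells.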 As to conditions: P. falciparum 3D7 erythrocytic growth, LDH absorbance, 72 h; at 2 µM; stronger effect = higher value.
For test [5], the target named is Calcium-dependent protein kinase 1 (Plasmodium falciparum (isolate 3D7)) (UniProt P62344). Description: PfCDPK1 kinase inhibitors, biochemical, TCAMS library (AID 1159585; cut-off not given, nearly all actives have IC50 up to about 0.98 µM;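 also: inhibitors leave more ATP so luminescence rises with inhibition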). Particulars: recombinant PfCDPK1, Kinase-Glo ATP depletion luminescence. (In general: Kinase-Glo measures the ATP left after a reaction by luminescence.)
Calcium-dependent protein kinase 1 (Plasmodium falciparum (isolate 3D7)), sequence (P62344 whole entry, looked up): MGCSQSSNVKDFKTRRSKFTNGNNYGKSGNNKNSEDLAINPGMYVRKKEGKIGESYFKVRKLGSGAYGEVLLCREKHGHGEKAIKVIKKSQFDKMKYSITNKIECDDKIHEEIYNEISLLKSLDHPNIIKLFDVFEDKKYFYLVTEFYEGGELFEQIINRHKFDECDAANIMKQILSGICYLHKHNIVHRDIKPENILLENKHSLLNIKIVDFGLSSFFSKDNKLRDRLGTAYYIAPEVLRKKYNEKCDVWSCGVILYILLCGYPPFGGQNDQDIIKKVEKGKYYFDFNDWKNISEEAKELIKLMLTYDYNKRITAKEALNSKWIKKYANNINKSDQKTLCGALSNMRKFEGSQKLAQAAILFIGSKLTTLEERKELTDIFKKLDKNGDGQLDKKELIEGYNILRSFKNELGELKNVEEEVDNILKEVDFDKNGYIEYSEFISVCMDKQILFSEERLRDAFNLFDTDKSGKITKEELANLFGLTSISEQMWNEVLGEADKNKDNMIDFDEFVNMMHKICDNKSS
Test [6] deals with Plasmodium falciparum protein kinase 6 (PK6, PF3D7_1337100) (UniProt Q8IDW1). Description: PfPK6 kinase inhibitors, biochemical, TCAMS library (AID 1159586). As to conditions: recombinant PfPK6, Kinase-Glo ATP depletion luminescence.
Plasmodium falciparum protein kinase 6 (PK6, PF3D7_1337100), sequence (Q8IDW1 1-305): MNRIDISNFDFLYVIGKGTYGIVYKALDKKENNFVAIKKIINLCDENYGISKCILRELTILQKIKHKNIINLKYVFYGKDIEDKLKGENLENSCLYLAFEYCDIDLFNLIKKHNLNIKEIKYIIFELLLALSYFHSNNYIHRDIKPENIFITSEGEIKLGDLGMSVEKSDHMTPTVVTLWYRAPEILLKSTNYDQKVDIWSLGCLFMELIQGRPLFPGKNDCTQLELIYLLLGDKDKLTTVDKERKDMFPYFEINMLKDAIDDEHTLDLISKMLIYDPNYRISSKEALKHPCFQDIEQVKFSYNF
The target of test [7] is Protein kinase 7 (PK7), Plasmodium falciparum 3D7 (PF3D7_0213400) (UniProt Q7YTF7). As to the kind of experiment: inhibition of Plasmodium PK7 catalytic activity – biochemical, TCAMS antimalarial set, Kinase-Glo luminescence (AID 1159587). Particulars: recombinant PfPK7, Kinase-Glo ATP depletion luminescence.
Protein kinase 7 (PK7), Plasmodium falciparum 3D7 (PF3D7_0213400), sequence (Q7YTF7 1-343): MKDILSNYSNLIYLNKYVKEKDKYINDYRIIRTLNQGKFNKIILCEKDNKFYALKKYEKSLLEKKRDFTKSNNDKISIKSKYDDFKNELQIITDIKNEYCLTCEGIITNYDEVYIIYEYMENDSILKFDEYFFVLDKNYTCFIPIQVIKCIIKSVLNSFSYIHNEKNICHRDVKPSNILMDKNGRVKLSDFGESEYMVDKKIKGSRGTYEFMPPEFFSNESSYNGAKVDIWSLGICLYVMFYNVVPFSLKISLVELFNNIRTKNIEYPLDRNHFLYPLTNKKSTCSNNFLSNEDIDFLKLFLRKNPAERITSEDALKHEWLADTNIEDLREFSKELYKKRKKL
Test [8] has as its target Calcium-dependent protein kinase 4 (Plasmodium falciparum (isolate 3D7)) (UniProt Q8IBS5). As to the kind of experiment: PfCDPK4 kinase inhibitors, biochemical, TCAMS library (AID 1159588; cut-off not given, nearly all actives have IC50 up to about 0.91 µM). As to conditions: recombinant PfCDPK4, Kinase-Glo ATP depletion luminescence.

Values without a mark were called inactive. For some of these results: Potency and affinity values are given separately. Activity calls are given as the source filed them. Unless noted, no rule for the calls is given here.

Calcium-dependent protein kinase 4 (Plasmodium falciparum (isolate 3D7)), sequence (Q8IBS5 whole entry, looked up): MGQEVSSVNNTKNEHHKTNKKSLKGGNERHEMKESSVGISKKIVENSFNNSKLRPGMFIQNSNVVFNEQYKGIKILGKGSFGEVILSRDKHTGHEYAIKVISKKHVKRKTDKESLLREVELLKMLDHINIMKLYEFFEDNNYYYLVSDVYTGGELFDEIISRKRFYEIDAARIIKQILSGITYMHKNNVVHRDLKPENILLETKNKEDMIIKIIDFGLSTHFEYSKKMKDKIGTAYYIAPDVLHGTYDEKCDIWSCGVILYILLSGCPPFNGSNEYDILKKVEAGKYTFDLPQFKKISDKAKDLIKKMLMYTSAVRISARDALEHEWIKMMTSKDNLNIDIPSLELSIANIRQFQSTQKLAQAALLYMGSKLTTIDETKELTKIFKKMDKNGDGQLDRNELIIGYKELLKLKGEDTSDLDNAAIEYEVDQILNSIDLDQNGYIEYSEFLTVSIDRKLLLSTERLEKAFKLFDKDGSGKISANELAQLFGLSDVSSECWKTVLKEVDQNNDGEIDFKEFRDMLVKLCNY

As to `CC(C)c1ccc2[nH]c(C(=O)NC3CCC(N4CCCc5ccc(C#N)cc5C4)CC3)cc2c1` (stereo not given), the growth inhibition in test [1] is 27%; in test [4], 91% (active). For the same compound, the inhibition (as a rule, the change of the read-out against control, counted positive when it falls) is 48% in test [2] and -3% in test [3]. The outcome in test [5], in test [6], in test [7] and in test [8] was inactive.
Consider `O=C(N[C@@H](Cc1ccccc1)C(=O)NC1CCCCCC1)c1ccc(O)c(-c2ccc(Cl)c(Cl)c2)c1`, for which the growth inhibition is 99% (active) in test [1] and 92% (active) in test [4]. Moreover, the results for the inhibition in test [2] and in test [3] were -6% and -9%, respectively. For the same compound, the result in test [5], in test [6], in test [7] and in test [8] was inactive.
Consider `Cc1cccc2[nH]c(-c3ccc(-c4ccc(CNCc5cnn(-c6ccccc6)n5)cc4)cc3)nc12`, for which the growth inhibition is 99% (active) in test [1] and 101% (active) in test [4]. The results for the inhibition in test [2] and in test [3] were 35% and -4%, respectively. For the same compound, the result in test [5], in test [6], in test [7] and in test [8] was inactive.
As to `O=C(/C=C/c1ccc(C(F)(F)F)cc1)NCCCCCN1CCC(c2c[nH]c3ccccc23)CC1`, the growth inhibition in test [1] is 22%; in test [4], 101% (active). Moreover, the inhibition in test [2] is 96% (active); in test [3], 1%. Moreover, the outcome in test [5], in test [6], in test [7] and in test [8] was inactive.
Regarding `O=C(Nc1ccc(-c2ccccc2)c(OCCN2CCNCC2)c1)c1ccc(-c2ccc(Cl)cc2)cc1`, the figures for the growth inhibition in test [1] and in test [4] were 31% and 96% (active), respectively. Also, the results for the inhibition in test [2] and in test [3] were 92% (active) and -8%, respectively. In addition, the outcome in test [5], in test [6], in test [7] and in test [8] was inactive.
As to `Cc1cccc2[nH]c(-c3ccc(-c4ccc(CNCCCNS(C)(=O)=O)cc4)s3)nc12`, the growth inhibition in test [1] is 4%; in test [4] it was 99% (active). Also, the inhibition in test [2] was 13%; in test [3], 3%. Further, the result in test [5], in test [6], in test [7] and in test [8] was inactive.
Turning to `Cc1cccc2[nH]c(-c3cccc(-c4cccc(NC(=O)Nc5cccc(C#N)c5)c4)c3)nc12`, the growth inhibition in test [1] was 99% (active); in test [4] it was 101% (active). The inhibition in test [2] was 22%; in test [3] it was 6%. The result in test [5], in test [6], in test [7] and in test [8] was inactive.
On to `CC(C)C[C@H](NC(=O)c1cc2cc(OCCN3CCNCC3)ccc2o1)C(=O)NC1CC[C@@H](C)N(C(=O)Nc2ccc(Cl)cc2)CC1=O` (stereo not given in full), for which the values for the growth inhibition in test [1] and in test [4] were 92% (active) and 90% (active), respectively. In addition, the inhibition was -3% in test [2] and 6% in test [3]. Besides, the outcome in test [5], in test [6], in test [7] and in test [8] was inactive.
With `CN1Cc2cc(NC(=O)/C=C/c3ccccc3Cl)ccc2C(C)(C)C1`, the growth inhibition in test [1] was 96% (active); in test [4] it was 99% (active). Further, the inhibition in test [2] was 12%; in test [3] it was -3%. In addition, the outcome in test [5], in test [6], in test [7] and in test [8] was inactive.
As for `Cc1[nH]c2c(C)cccc2c1C1CCN(CCC2CCN(C(=O)/C=C/c3ccc(Cl)c(Cl)c3)CC2)CC1`, the values for the growth inhibition in test [1] and in test [4] were 79% (active) and 100% (active), respectively. Further, the inhibition in test [2] is 67% (active); in test [3] it was -1%. Besides, the result in test [5], in test [6], in test [7] and in test [8] was inactive.
As for `CCNc1cc(C(=O)N[C@@H](Cc2ccccc2)[C@H](O)CNC2(CC)CCCCC2)cc(N2CCCCS2(=O)=O)c1`, the growth inhibition in test [1] and in test [4] was 98% (active) throughout. Moreover, the results for the inhibition in test [2] and in test [3] were 3% and -3%, respectively. In addition, the outcome in test [5], in test [6], in test [7] and in test [8] was inactive.
For `CN(C)c1ccnc2ccc(NC(=O)Nc3ccnc4ccccc34)cc12`, the values for the growth inhibition in test [1] and in test [4] were 99% (active) and 100% (active), respectively. The inhibition in test [2] is 15%; in test [3], 3%. Besides, the outcome in test [5], in test [6], in test [7] and in test [8] was inactive.
For the compound `O=C(/C=C/c1ccc(Cl)c(Cl)c1)NCCCCCN1CCCN(C(=O)Nc2cc(Cl)nc(Cl)c2)CC1`, the growth inhibition in test [1] is 3%; in test [4], 103% (active). For the same compound, the inhibition was 8% in test [2] and -1% in test [3]. Further, the outcome in test [5], in test [6], in test [7] and in test [8] was inactive.
With `CC(C)NCc1cccc(-c2ccc(-c3nc4ccccc4[nH]3)cc2)c1`, the growth inhibition in test [1] is 66% (active); in test [4], 101% (active). For the same compound, the results for the inhibition in test [2] and in test [3] were 4% and -2%, respectively. Moreover, the result in test [5], in test [6], in test [7] and in test [8] was inactive.
As to `COc1c(C=NNc2nc(Nc3ccccc3)nc(Nc3ccccc3)n2)ccc(Br)c1O`, the figures for the growth inhibition in test [1] and in test [4] were 37% and 98% (active), respectively. Moreover, the results for the inhibition in test [2] and in test [3] were 63% (active) and 5%, respectively. The outcome in test [5], in test [6], in test [7] and in test [8] was inactive.
In the case of `CCCCC(CC)NC(=O)[C@H]1CNCCN1C(=O)CCCc1ccccc1` (stereo not given in full), the growth inhibition in test [1] is -1%; in test [4], 94% (active). The inhibition is 5% in test [2] and 1% in test [3]. The result in test [5], in test [6], in test [7] and in test [8] was inactive.
Consider `CCN(CCCN1CCCCC1)c1cc(C)nc(Nc2ccc(Cl)c(C(F)(F)F)c2)n1`, for which the growth inhibition in test [1] was 55% (active); in test [4], 96% (active). Besides, the inhibition in test [2] is 43%; in test [3], 2%. Besides, the outcome in test [5], in test [6], in test [7] and in test [8] was inactive.
Take `NC(=O)c1cc2nc(NC3CCC3)nc(Nc3cccc4[nH]ncc34)c2[nH]1`: the growth inhibition in test [1] was 62% (active); in test [4] it was 100% (active). Further, the inhibition in test [2] is 9%; in test [3], 4%. Also, the result in test [5], in test [6], in test [7] and in test [8] was inactive.
In the case of `Cc1cc(N[C@@H](Cc2ccccc2)C(=O)NC2CCCC2)nc(NCCCOC(C)C)n1`, the growth inhibition in test [1] is 43%; in test [4] it was 92% (active). Besides, the inhibition in test [2] was -4%; in test [3] it was -3%. The outcome in test [5], in test [6], in test [7] and in test [8] was inactive.
Take `COc1ccc(-c2cccc(NC(=O)c3ccc(Cl)cc3)c2)cc1CN(C)CCN(C)C`: the results for the growth inhibition in test [1] and in test [4] were 61% (active) and 99% (active), respectively. Further, the figures for the inhibition in test [2] and in test [3] were 37% and 4%, respectively. The outcome in test [5], in test [6], in test [7] and in test [8] was inactive.

(Values after PubChem BioAssay.)
